A selection: hits, their analogues and other compounds. The true share with any hit is near 4.9%.
NALP1 inh – blocks the NALP1 inflammasome reconstituted in yeast | S. cerevisiae NALP1/ASC/caspase-1 growth, X-gal OD620, 72 h | inhibition, % at 10 µM | 280,000 compounds, 0.61% hits; in the data active means inhibition mostly above about 24%, no sharp cut-off; inactive means mostly below about 32%
tim10-1 inh – inhibits growth of tim10-1 mutant yeast. inhibition, % at 20 µM. S. cerevisiae tim10-1 ts strain growth, BacTiter-Glo, 24 h. AID 463190. 330,000 compounds, 2.2% hits;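 active means inhibition of at least 40%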;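 further: mutant grown at 25 °C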
SKKanGAS inh – inhibitors of SKKanGAS S. pyogenes growth in kanamycin (SK-promoter or general growth effect); BacTiter-Glo, 6 h; inhibition, % at 7.5 µM; 300,000 compounds, 1.3% hits;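 active means mean replicate score, as percent of positive control median, at least 50; inconclusive means mean below 50 but one replicate at or above 50; inactive means mean and every replicate below 50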;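 further: strain carries kanamycin resistance gene driven by streptokinase promoter and grows in 40 µg/ml kanamycin; loss of luminescence reflects streptokinase promoter inhibition or plain growth inhibition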
tim23-1 inh – tim23-1 yeast growth inhibition; S. cerevisiae tim23-1 growth, BacTiter-Glo luminescence, 24 h; 330,000 compounds, 1.3% hits; inhibition, % at 20 µM; AID 463212;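 active means growth inhibition of the mutant yeast at or above 50%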;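 further: temperature-sensitive mutant grown at 25 °C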
TIM10 inh – TIM10 yeast growth inhibition | 330,000 compounds, 1.4% hits | AID 463195 | S. cerevisiae TIM10 strain growth, BacTiter-Glo luminescence, 24 h | inhibition, % at 10 µM;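 active means inhibition of 40% or more at the single tested concentration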;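 further: wild-type TIM10 isogenic control strain grown at permissive 25 °C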
NLRP3 yeast inh – inhibitors of NALP3 inflammasome in yeast. Yeast reconstituted NLRP3/ASC/caspase-1, beta-gal luminescence, 24 h. inhibition, % at 10 µM. 330,000 compounds, 0.39% hits. AID 2825;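 active means inhibition of 50% or more; inactive means inhibition below 50%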
tim10-1 conf – tim10-1 yeast growth inhibition, confirmed. S. cerevisiae tim10-1 ts strain growth, BacTiter-Glo, 24 h. shares compounds with tim10-1 inh. inhibition, % at 20 µM. 7,400 compounds, 56% hits;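 active means inhibition of yeast growth at or above a set limit in either of two repeat tests at 20 µM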;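 further: tim10-1 mutant grown at permissive 25 °C to find synthetic lethal compounds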
Large screens that a line does not name were inactive (follow-up assays come after a bar, where shown).

Cc1onc(-c2cccc(Cl)c2Cl)c1C(=O)O/N=C(\N)c1ccc([N+](=O)[O-])o1	tim10-1 inh 44.1 | tim10-1 conf inactive
CN1CCN(S(=O)(=O)c2ccc3ccccc3c2)CC1	none
O=C(CN1CCC(n2nnc3cc(C(F)(F)F)ccc32)CC1)N1CCc2ccccc21	tim10-1 inh 46 | tim10-1 conf 36
CCOc1ccc(C(=O)Nc2cnn(Cc3ccc(Cl)c(Cl)c3)c2)cc1	tim10-1 inh 41 | tim10-1 conf 35
O=C1C(=Cc2cccs2)C(=O)c2ccccc21	none
O=C(/C=C/c1cccc([N+](=O)[O-])c1)N1CCOCC1	none
O=C(NCCc1c[nH]c2ccccc12)c1ccco1	none
S=C(Nc1ccc(Oc2ccccc2)cc1)NC1CCCCCC1	none (no result: tim10-1 inh, tim23-1 inh, TIM10 inh, NLRP3 yeast inh)
C=CCNc1nc(Nc2ccc([N+](=O)[O-])cc2)nc(N2CCCC2)n1	none
Cc1cccc(NC(=S)Nc2cccc3ccccc23)c1	tim10-1 inh 45.2 | tim10-1 conf inactive
Nc1c(C(=O)NC2CCCC2)sc2nc(-c3cccs3)ccc12	tim10-1 inh 40 | tim10-1 conf 32
CCN(CC)C(=O)[C@H]1CC(CC(=O)NCCCn2ccnc2)C(=O)N2CCc3c([nH]c4ccccc34)[C@]12C (stereo not given in full)	none (no result: NALP1 inh, SKKanGAS inh)
CCc1cccc(NC(=O)CN(c2ccc(C)cc2)S(=O)(=O)c2c(C)noc2C)c1	tim10-1 inh 49 | tim10-1 conf 36
Cc1ccc(NC2CCCCC2NS(=O)(=O)c2ccccc2)c(C)c1 (stereo not given)	tim10-1 inh 44 | tim10-1 conf inactive
COc1ccc(OC)c(C=NNC(=O)c2ccc(NS(=O)(=O)c3cccs3)cc2)c1	none (no result: NALP1 inh, SKKanGAS inh)
S=C(NC1CCCCC1)N(CCc1nc2ccccc2[nH]1)C1CCCC1	tim10-1 inh 50 | tim10-1 conf inactive
CCOC(=O)CNC(=O)c1cc(-c2ccccn2)nc2c(C)c(Cl)ccc12	tim10-1 inh 41.4 | tim10-1 conf inactive
Cc1ccccc1NC(=S)NCc1ccc2c(c1)cc(C)n2C	tim10-1 inh 43 | tim10-1 conf inactive
CC1CCN(c2ccc(S(=O)(=O)N3CCC(C)CC3)cc2N)CC1	tim10-1 inh 41 | tim10-1 conf inactive
CC1=NN(C(N)=S)C(=O)C1N=Nc1c(C)cc(C)cc1C (stereo not given)	tim10-1 inh 44.9, SKKanGAS inh 50.7 | tim10-1 conf inactive
CC1CCN(c2nc(Cl)nc(Nc3ccc([N+](=O)[O-])cc3)n2)CC1	tim10-1 inh 46 | tim10-1 conf inactive
N#Cc1nc(-c2cccs2)oc1NCc1ccco1	none
O=C(CCC(=O)N1CCN(c2ccc(Cl)c(Cl)c2)CC1)c1ccccc1	tim10-1 inh 42 | tim10-1 conf inactive
COc1cccc(-c2nn3c(-c4cccc(C)c4)nnc3s2)c1	tim10-1 inh 44 | tim10-1 conf inactive
Cc1ccc(-c2csc3nc4c5ccccc5c(NCCCN5CCOCC5)nn4c(=O)c23)cc1	tim10-1 inh 43 | tim10-1 conf 39
CCOP(=O)(OCC)c1ccc2ccc3ccccc3c(=O)c2c1	none (no result: NALP1 inh, SKKanGAS inh)
CCN(CCNC(=O)C1CCN(S(=O)(=O)c2c(C)noc2C)CC1)c1ccccc1	none
CC(N=c1ccccn1C(=O)Nc1cccc(C(F)(F)F)c1)c1ccco1 (stereo not given)	tim10-1 inh 41.2 | tim10-1 conf 32.7
O=C1CC(N2CCCN(C3CC(=O)N(c4ccc(F)cc4)C3=O)CC2)C(=O)N1c1ccc(F)cc1 (stereo not given)	NALP1 inh 39.1, tim10-1 inh 47.4 | tim10-1 conf 41.8
O=C(/C=C/c1cccc(Oc2ccccc2)c1)N1CCOCC1	tim10-1 inh 43 | tim10-1 conf inactive
CC12C(=O)N(c3cccc(OC(=O)c4ccco4)c3)C(=O)C1C1c3ccccc3C2c2ccccc21 (stereo not given)	tim10-1 inh 42 | tim10-1 conf inactive
Cc1cc(NC(=O)CCC(=O)N(CCC(C)C)C(C(=O)NCC2CCCO2)c2ccccc2C)no1 (stereo not given)	none
O=c1c(Cl)c(O)c2cccc3c4ccccc4n1c23	none
Nc1ccccc1C(=O)/C=C/c1ccc2c(c1)OCO2	tim10-1 inh 44 | tim10-1 conf 39
C=C(C)C(=O)Nc1cccc(C2=NOC3(C2)C[C@@H](C(N)=O)N(C(=O)[C@H]2CCC(=O)N2)C3)c1 (stereo not given in full)	none
Cc1cc(C)cc(OCC(=O)OCC(=O)N2CCc3ccccc32)c1	none (no result: NALP1 inh)
COCc1cc(C)nc2sc(C(=O)Nc3ccccc3OC)c(N)c12	none
COC(=O)c1c(NC(NC(=O)C(C)C)C(Cl)(Cl)Cl)sc2c1CCC2 (stereo not given)	tim10-1 inh 44 | tim10-1 conf inactive
O=C1CC(c2ccc(O)c(O)c2)Oc2cc(O)cc(O)c21 (stereo not given)	none
Nc1nc(Nc2cccc(C(F)(F)F)c2)nc(C(F)(F)F)n1	tim10-1 inh 44.1 | tim10-1 conf 35.4
COc1ccc(N2CCC(CNC(=O)Nc3ccccc3)C2)cc1 (stereo not given)	tim10-1 inh 41.3 | tim10-1 conf 32.9
COc1ccc(N2CC(C(=O)N3CCC(c4nc5ccccc5[nH]4)CC3)CC2=O)cc1 (stereo not given)	none (no result: NALP1 inh)
CCOc1ccccc1NC(=O)CCS(=O)(=O)c1ccc(Br)cc1	tim10-1 inh 41 | tim10-1 conf 39
O=C1c2ccccc2NC(c2ccc(Cl)cc2Cl)N1Cc1ccccc1 (stereo not given)	none
CC1CCCC(NC(=O)c2ccc3c(c2)NC(=O)CS3)C1C (stereo not given)	none
N#CCC(=O)NNC(=S)NC(=O)C(c1ccccc1)c1ccccc1	none
COC(=O)c1c(-c2ccc(Br)cc2)noc1N	tim10-1 inh 46 | tim10-1 conf inactive
c1cncc(-c2ccc3ncnc(NCc4cccs4)c3c2)c1	none (no result: NALP1 inh, SKKanGAS inh)
N#Cc1c(-c2ccccc2)nc(SCc2cccc(Cl)c2)[nH]c1=O	tim10-1 inh 42, SKKanGAS inh inconclusive | tim10-1 conf inactive
COc1ccc(OC)c(N=c2ssnc2Cl)c1	tim10-1 inh 46.9 | tim10-1 conf 31.7
C/C(=N\NC(=O)CNC(=O)c1cccs1)c1ccc(Cl)c(Cl)c1	tim10-1 inh 51 | tim10-1 conf inactive
Cc1cccc(NC(=S)/N=C(\N)Nc2nc(C)c3ccccc3n2)c1	tim10-1 inh 44 | tim10-1 conf inactive
CN(c1ccccc1)S(=O)(=O)c1ccc(NC(=O)c2nc(S(C)(=O)=O)ncc2Cl)cc1	tim10-1 inh 43 | tim10-1 conf inactive
COC(=O)c1ccc(NC(=O)COC(=O)COc2cccc3c2OC(C)(C)C3)cc1	none (no result: NALP1 inh, SKKanGAS inh)
Cc1ccc(-n2cccc2/C=C2\C(=N)N3N=C(C(C)C)SC3=NC2=O)cc1	tim10-1 inh 42 | tim10-1 conf inactive
N#Cc1ccccc1NC(=O)C1SC(=Nc2ccccc2)C(C(=O)Nc2ccc(Cl)cc2)=C1N (stereo not given)	tim10-1 inh 43 | tim10-1 conf inactive

Compound activity: PubChem BioAssay, several laboratories
